Assay outcomes: PubChem, several laboratories
EP2 antag: human EP2 receptor antagonists, primary screen, TR-FRET cAMP, C6 glioma cells. inhibition, % at 25 µM. AID 1422, 2008. C6 glioma cells expressing human EP2; cells stimulated with saturating PGE2. Prostaglandin E2 receptor EP2 subtype (Homo sapiens), P43116. 260,000 compounds, 0.52% hits;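 active = percent inhibition above 40 after rounding to a whole number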;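 note: rat C6 glioma host cells with rolipram phosphodiesterase inhibitor present; the protocol text gives 20 µM as final concentration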
EP2 modulator: EP2 receptor modulators, cAMP readout, primary screen, cell-based, HTRF cAMP, PGE2 stimulation; Prostaglandin E2 receptor EP2 subtype (Homo sapiens), P43116; EP2-expressing cells, cAMP HTRF FRET, PGE2 co-stimulation; induction, % at 25 µM; 260,000 compounds, 0.83% hits;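 active = compounds whose cAMP rise, as percent of the full-agonist control response, exceeds 60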;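 note: rat C6 glioma line stably carrying human EP2 under a CMV promoter; the protocol text gives 20 µM as final concentration; 100% = response of wells given 1 µM PGE2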
S1P4 antag: S1P4 receptor antagonists, primary screen, cell-based | inhibition, % at 4.98 µM | 220,000 compounds, 0.26% hits | S1P4-expressing cells, antagonist mode, reporter read-out; in the data active = inhibition above about 29%;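 note: 0% = wells stimulated with agonist and 100% = vehicle wells without agonist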
S1P3 antagonist: S1P3 receptor antagonists, primary screen, cell-based | CHO S1P3 NFAT-BLA reporter, FRET fluorescence, antagonist mode | inhibition, % at 4.98 µM | AID 485, 2006 | Sphingosine 1-phosphate receptor 3 (Homo sapiens), Q99500 | 170,000 compounds, 0.27% hits;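 active = inhibition above the plate cutoff, the mean inhibition of test wells on that plate plus 3 SD, cut at about 28% in these data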;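 note: cells challenged with S1P at its EC80 of 0.8 µM; blue over green emission ratio from cleaved BLA substrate after 4 h stimulation; 0% = S1P-stimulated wells and 100% = unstimulated DMSO-only wells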
S1P4 agonist: S1P4 receptor agonists, primary screen, cell-based; Sphingosine 1-phosphate receptor 4 (Homo sapiens), O95977; S1P4-expressing cell line, agonist reporter assay; activation, % at 4.98 µM; 220,000 compounds, 0.35% hits; AID 1509, 2009; in the data active = activation above about 11%;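 note: 0% = DMSO vehicle and 100% = reference agonist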
S1P4 antag cf: S1P4 receptor antagonists, human, confirmation, cell-based | AID 1524, 2009 | shares compounds with S1P4 antag | inhibition, % at 4.98 µM | S1P4-expressing cell line, antagonist mode, reporter read-out | 520 compounds, 71% hits; in the data active = inhibition above about 30%
S1P1 antagonist: S1P1 receptor antagonists, human, counter-screen for S1P4 antagonist project, cell-based; shares compounds with S1P4 antag; cell-based S1P1 antagonist counterscreen, inhibition; inhibition, % at 4.98 µM; 520 compounds, 37% hits; AID 1564, 2009; in the data active = inhibition above about 40%;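 note: receptor stimulated with S1P near its EC80; 0% = agonist stimulated wells and 100% = vehicle only wells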
Target sequence (P21453 whole entry, looked up): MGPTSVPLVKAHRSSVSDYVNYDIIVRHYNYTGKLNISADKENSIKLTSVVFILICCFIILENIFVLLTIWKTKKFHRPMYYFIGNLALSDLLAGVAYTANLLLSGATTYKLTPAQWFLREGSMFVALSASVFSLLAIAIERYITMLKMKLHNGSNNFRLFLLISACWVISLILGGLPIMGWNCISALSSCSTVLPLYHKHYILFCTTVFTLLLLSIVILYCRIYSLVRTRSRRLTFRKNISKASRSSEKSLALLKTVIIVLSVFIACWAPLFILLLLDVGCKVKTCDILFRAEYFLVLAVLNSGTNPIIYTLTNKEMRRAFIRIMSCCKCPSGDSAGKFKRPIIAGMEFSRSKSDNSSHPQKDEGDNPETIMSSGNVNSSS
* hit, by the source's call; nt = no result given. In the library only some 1.9% were active in any assay of this set; here they are far more common.

SMILES	EP2 antag	EP2 modulator	S1P4 antag	S1P3 antagonist	S1P4 agonist	S1P4 antag cf	S1P1 antagonist
Cc1nc(NCCNC(=O)c2cccs2)c2c3c(sc2n1)CCCC3	8	-57	nt	nt	nt	nt	nt
O=C(COc1ccccc1)N1CCC[C@@H]1Cn1nc(-c2cccs2)ccc1=O	2	-26	nt	nt	nt	nt	nt
O=C(NCc1ccco1)c1ccc2c(c1)CCO2	5	4	30*	-12	-1	3	-1
CC[C@H](Cn1nc(-c2ccc(OC)cc2)ccc1=O)NC(=O)c1ccc2c(c1)OCCO2	nt	-16	nt	nt	nt	nt	nt
O=C(/C(=C/c1ccc(Cl)cc1)c1nc2ccccc2[nH]1)c1cccs1	9	-2	44*	nt	-1	116*	74*
C(=N\n1cnnc1)/c1ccc2c(c1)OCO2	3	-6	31*	-19	-2	-2	-1
CC(C)N1CCC2(CC1)Oc1ccc(Br)cc1C1CC(c3cccnc3)=NN12 (centres undefined)	7	-4	32*	4	0	19	32
CCOC(=O)C1(C)/C(=N/Nc2cccc(Cl)c2)C(=O)C(=O)N1c1ccccc1 (centres undefined)	7	-5	7	nt	0	nt	nt
COc1cc(-c2nc3n(n2)C(c2ccncc2)C(C(N)=O)=C(C)N3)cc(OC)c1OC (centres undefined)	11	12	66*	-5	0	-1	5
O=C(Nc1ccc(N2CCN(C(=O)c3ccccc3)CC2)cc1)c1ccc([N+](=O)[O-])o1	49*	-48	84*	2	0	116*	77*
COc1cccc2c1c(NC(=O)c1cc(C)on1)nn2C	11	-15	-8	-10	0	nt	nt
COc1ccc(N2CC(C(=O)OCC(=O)NCc3ccccc3)CC2=O)cc1 (centres undefined)	8	-11	1	nt	1	nt	nt
COc1cc(CNCCO)cc(Cl)c1OCc1ccc(Cl)cc1Cl	2	-35	31*	-15	4	51*	64*
COc1ccc(-c2csc(NC3OC(=O)c4c3ccc(OC)c4OC)n2)cc1OC (centres undefined)	11	-25	32*	0	1	58*	44*
Cc1cccc(C)c1NC(=O)c1ccc(-c2ccc(Cl)cc2Cl)o1	3	-7	96*	nt	1	111*	-2
O=C1C(c2sc3ccc4ccccc4c3c2O)=Nc2ccccc21	20	29	nt	nt	nt	nt	nt
O=[N+]([O-])c1cc(Cl)c(O)c2ncccc12	4	-27	31*	-18	3	62*	55*
CN(C(=O)Cn1nc2n(C)c3ccccc3n2c1=O)C1CCCCC1	6	-23	nt	nt	nt	nt	nt
COc1ccccc1NC(=O)C(=O)N/N=C(\C)CC(=O)Nc1ccc(OCc2ccccc2)cc1	11	29	2	nt	1	nt	nt
CC(=O)N1c2c(ccc3ccccc23)C(C)CC12CCCCC2 (centres undefined)	12	29	-3	nt	-5	nt	nt
CN(C)c1cccc(C(=O)N2CCn3c(nnc3C3CC3)C2)c1	nt	1	nt	nt	nt	nt	nt
CCc1ccc2c(c1)/C(=C/C(=O)c1cccs1)C(=O)N2	23	-24	66*	nt	-1	109*	78*
Cc1ccc(Nc2cc(C)nn2-c2nc(C)cc(C)n2)cc1	11	41	-19	13	-1	nt	nt
O=[N+]([O-])c1ccc(Sc2cccc[n+]2[O-])c2nonc12	116*	-48	91*	22	0	114*	37
N#Cc1cc2cc3c(cc2nc1SCC(=O)Nc1cccc2ccccc12)OCCO3	23	47	nt	nt	nt	nt	nt
SMILES	EP2 antag	EP2 modulator	S1P4 antag	S1P3 antagonist	S1P4 agonist	S1P4 antag cf	S1P1 antagonist
Cc1ccc(C(=O)Nc2nc3ccccc3n2CCN2CCCC2)cc1	7	3	31*	-4	-3	8	-11
O=C(/C=C/c1ccccc1O)c1ccc(Cl)cc1	5	-25	46*	-4	-1	59*	24
Cc1ccc2cc(/C=C/C(=O)c3ccco3)c(Cl)nc2c1	5	-72	37*	1	-1	68*	0
O=C(CSc1nnc(Cn2c(=O)sc3ccccc32)n1-c1ccccc1)N1CCCC1	6	1	-9	17	0	nt	nt
O=C(CSc1ccc(-c2nc3ccccc3[nH]2)cn1)Nc1ccccc1-c1ccccc1	12	-47	nt	nt	nt	nt	nt
CCCn1c(NC(=O)c2ccccc2)nc2ccccc21	11	36	29*	-59	-3	5	9
O=[N+]([O-])c1ccc(Cl)c(C2Nc3cccc4cccc(c34)N2)c1	11	16	59*	nt	0	1	19
CS(=O)(=O)c1nc(-c2cccs2)cc(C(F)(F)F)n1	9	0	39*	nt	-2	119*	41*
CC(C)(C)C(=O)Cn1nc(C(F)(F)F)c2cccn2c1=O	2	-22	nt	nt	nt	nt	nt
COc1ccccc1NC(=O)CSc1nnnn1-c1ccc(C)c(C)c1	6	-77	nt	nt	nt	nt	nt
CN(C)c1ccc(C(=O)NC2CCCc3ccccc32)cc1 (centres undefined)	9	-44	48*	-6	-1	56*	-10
CC(C)c1nc2ccccc2c2nnc(SCC(=O)Nc3nc4c(s3)CCCC4)n12	16	64*	nt	nt	nt	nt	nt
Fc1c(F)c(F)c(/C=N/NC(=S)Nc2cccnc2)c(F)c1F	15	-59	40*	-4	-3	66*	19
N#Cc1ccc(/C=C/C(=O)c2ccccc2)cc1	29	-39	86*	1	-1	90*	22
CN1C(=O)/C(=N\OC(=O)c2ccccc2Cl)c2ccccc21	4	-21	-7	-10	-1	nt	nt
COc1cc(C)c2c(c1C=O)Oc1c(c(C)c(O)c3c1C(O)OC3=O)OC2=O (centres undefined)	7	28	7	-14	2	nt	nt
CN(Cc1cc(=O)n2ccsc2n1)c1ccccc1	3	14	3	-3	2	nt	nt
COc1cc(NC(=O)c2ccnc(N)c2)cc(C(=O)Nc2cccc(C(F)(F)F)c2)c1	16	1	nt	nt	nt	nt	nt
